Screens (PubChem BioAssay)
HCMV antiviral: human cytomegalovirus inhibition | activity change, negative = inhibition, % at 57.5 µM | HFF cells, HCMV-luciferase reporter, 72 h; stronger effect = lower value | AID 1259415 | 410,000 tested, 4.5% active; in the data active = activity change below about -60%; inconclusive = no clear call, values can overlap the other calls; inactive = above about -39%
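HFF cells seeded 16 h at 37C, treated with compounds, infected with luciferase-reporter HCMV at MOI 1 PFU/cell; luciferase read at 72 h post infection, normalized to buffer-only and Salinomycin controls.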
Pf growth 48h: inhibits P. falciparum growth in the first generation, 48 h | AID 504832 | P. falciparum luciferase growth in erythrocytes, 48 h | 310,000 tested, 5.9% active | Potency, µM (top dose mostly 28.7 µM), hits mostly inhibitors
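Cell-based growth assay: transgenic P. falciparum expressing firefly luciferase, cultured in red cells within RPMI 1640 containing 0.5% w/v Albumax, 24 mM bicarbonate and gentamycin. A drop in luciferase activity indicates inhibition.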
Giardia FBPA inh: inhibitors of Giardia lamblia fructose-1,6-bisphosphate aldolase. A8B2U2. purified Giardia FBPA. Potency, µM (titrated, usually from 59.6 µM), usual class: inhibitors. 290,000 tested, 0.71% active. AID 2451; also: nearly all actives have a fitted effect of over 55% in size
Target sequence (A8B2U2 whole entry, looked up): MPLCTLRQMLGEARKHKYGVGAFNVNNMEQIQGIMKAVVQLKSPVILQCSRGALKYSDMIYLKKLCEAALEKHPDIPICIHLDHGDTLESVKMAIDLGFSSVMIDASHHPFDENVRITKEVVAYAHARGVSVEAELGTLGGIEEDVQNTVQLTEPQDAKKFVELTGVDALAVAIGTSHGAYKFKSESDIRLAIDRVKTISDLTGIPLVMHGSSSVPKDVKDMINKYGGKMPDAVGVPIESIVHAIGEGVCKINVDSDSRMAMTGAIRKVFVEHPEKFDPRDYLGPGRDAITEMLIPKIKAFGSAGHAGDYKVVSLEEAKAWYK
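40 nM FBPA preincubated 10 min at RT with compound (up to 57.5 uM final), then substrate plus GAPDH/TPI/NAD/arsenate coupling and diaphorase/resazurin added. Fluorescence read after 20 min at RT, 525/598 nm.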
Sm TGR inh: blocks Schistosoma mansoni thioredoxin glutathione reductase | Q962Y6 | purified TGR, DTNB reduction, TNB absorbance 405 nm | Potency, µM (titrated, usually from 114 µM), hits mostly inhibitors | 360,000 tested, 3% active | AID 485364; also: nearly all actives have a fitted effect of over 60% in size
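First, TGR (20 nM dispensed) and NADPH were mixed with compound. Second, a 15 min room-temperature incubation followed. Third, further NADPH and then DTNB were added to start the reaction. Finally, TNB absorbance was monitored kinetically.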
Pf growth 96h: P. falciparum growth inhibition at 96 hour, primary screen for plastid delayed-death inhibitors | P. falciparum luciferase reporter growth, 96 h | Potency, µM (series often up to 28.7 µM), actives largely listed as inhibitors | 320,000 tested, 6.9% active | AID 504834
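Two parasite generations (96 h, 37 C, 5% CO2) of compound exposure in infected erythrocytes (0.05% parasitemia, 2% hematocrit). Luciferase-reporter P. falciparum; decreased luminescence indicates inhibited growth, aimed at apicoplast-acting delayed death.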
Hits are given with their value; [ ] = dose if it differs, or a comment. Most compounds without a hit are left out; they make up all but 14% or so of the library. Unless noted, calls follow the shape of the dose curve; as a rule, active = well fitted curve in the direction sought with a large enough effect; inconclusive = small, poorly fitted or top-dose-only effect, or another doubt; inactive = no such curve, though single readings can be large; an effect the other way counts as inactive or inconclusive.

Results for CC=CC1=C(C(=O)O)N2C(=O)[C@H](NC(=O)[C@H](N)c3ccc(O)cc3)[C@@H]2SC1 ?
Pf growth 48h: inactive; Giardia FBPA inh: inconclusive; Pf growth 96h: inconclusive

Results for COc1ccccc1CN1CC(C(=O)NCc2ncccc2C)CCC1=O (stereo unspecified) ?
HCMV antiviral: inactive; Pf growth 48h: inactive; Giardia FBPA inh: inactive; Sm TGR inh: inactive; Pf growth 96h: inactive

Results for Cc1ccccc1NC(=O)Cc1nc(CCl)cs1 ?
HCMV antiviral: inactive; Pf growth 48h: inconclusive; Giardia FBPA inh: inactive; Sm TGR inh: inactive; Pf growth 96h: inconclusive

How did CCOP(=O)(OCC)C(NC(=O)Nc1ccc(C)c(Cl)c1)c1ccccc1 (stereo unspecified) do in these assays?
HCMV antiviral: inconclusive; Pf growth 48h: inconclusive; Giardia FBPA inh: inactive; Sm TGR inh: inactive; Pf growth 96h: 15µM

How did O=C(NC(C1CC1)C1CC1)C1CCC(=O)N(CCCN2CCCC2=O)C1 (stereo unspecified) do in these assays?
HCMV antiviral: inactive; Pf growth 48h: inactive; Giardia FBPA inh: inactive; Sm TGR inh: inactive; Pf growth 96h: inactive

What do the screens show for `CSCC[C@@H]1NC(=O)C/C=C\[C@@H](C)COC(=O)[C@H](C)COC1=O`?
Giardia FBPA inh: inactive[12.9 µM]

Results for COc1ccc(OCC(O)CN(C2CCCCC2)C2CCCCC2)cc1 (stereo unspecified) ?
HCMV antiviral: inactive; Pf growth 48h: inconclusive; Giardia FBPA inh: inactive; Sm TGR inh: inactive; Pf growth 96h: 5.86µM

How did O=C(COc1ccccc1[N+](=O)[O-])N/N=C/C=C/c1ccco1 do in these assays?
HCMV antiviral: inconclusive; Pf growth 48h: inactive; Sm TGR inh: 35µM; Pf growth 96h: inactive

Results for N#CC(=C1C=CC(=NO)C(Cl)=C1)c1ccc(Cl)cc1 ?
HCMV antiviral: -74

Results for COC1CC(N)C2OC(c3ccccc3)OCC2O1 (stereo unspecified) ?
HCMV antiviral: inactive

How did C#CCn1cc(/C=C2\NC(=O)NC2=O)c2ccccc21 do in these assays?
HCMV antiviral: inactive; Pf growth 48h: inactive; Giardia FBPA inh: inactive; Sm TGR inh: inactive; Pf growth 96h: inactive

What do the screens show for `CCOc1ncccc1C(=O)NCC(c1ccccc1)N(C)C` (stereo unspecified)?
HCMV antiviral: inactive; Pf growth 48h: inactive; Sm TGR inh: inactive; Pf growth 96h: inactive

Results for Cc1nc(CCNC(=O)CC2C(=O)NCCN2Cc2ccccc2)nc2c1CCC2 (stereo unspecified) ?
HCMV antiviral: inactive; Pf growth 48h: inactive; Sm TGR inh: inconclusive; Pf growth 96h: inactive

Results for CCNC(=O)CP(=O)(c1ccccc1)c1ccccc1 ?
HCMV antiviral: inactive; Pf growth 48h: inactive; Giardia FBPA inh: inactive; Sm TGR inh: inactive; Pf growth 96h: 8.28µM

Results for Cc1ccc(N2CCN(S(=O)(=O)c3c(C)[nH]c(=O)[nH]c3=O)CC2C)cc1 (stereo unspecified) ?
HCMV antiviral: inactive; Sm TGR inh: inactive

What do the screens show for `CCOC(=O)C[C@@H](C#N)NC(=O)[C@@H]1CCCN1C(=O)[C@@H](NC(=O)c1ccc(N)c(Cl)c1)C(C)(C)C`?
HCMV antiviral: inactive

How did O=C(CC(c1ccc(F)cc1)c1ccco1)Nc1nccs1 (stereo unspecified) do in these assays?
HCMV antiviral: inactive; Pf growth 48h: inconclusive; Giardia FBPA inh: inactive; Sm TGR inh: 40µM; Pf growth 96h: inactive

What do the screens show for `CC/C(=N\N=C(/CC)c1ccccc1N)c1ccccc1N`?
HCMV antiviral: inactive

Results for CCN(CC)CCCCNc1ncc2cc(-c3cc(OC)cc(OC)c3)c(NC(=O)NC(C)(C)C)nc2n1 ?
HCMV antiviral: inactive; Pf growth 48h: inconclusive; Giardia FBPA inh: inactive; Sm TGR inh: inactive; Pf growth 96h: 9.3µM

What do the screens show for `Cc1cc(NC(=O)c2ccc(OCC3CCCO3)cc2)ccc1Br` (stereo unspecified)?
HCMV antiviral: -81

Results for O=C(/C=C/c1ccccc1O)c1ccco1 ?
HCMV antiviral: inactive; Pf growth 48h: inactive; Giardia FBPA inh: inactive; Sm TGR inh: inconclusive; Pf growth 96h: inactive

How did Cc1ccccc1Nc1nc(-c2sc(NC(=O)c3ccco3)nc2C)cs1 do in these assays?
HCMV antiviral: inactive; Pf growth 48h: 12µM; Giardia FBPA inh: inconclusive; Sm TGR inh: inconclusive; Pf growth 96h: inconclusive

How did CCCCOCCCNC(=O)C[C@@H]1C[C@@]2(C(=O)OC)CCCCC=C2N(Cc2cccc3ccccc23)C1=O do in these assays?
HCMV antiviral: inactive

How did Cc1ccccc1-c1nc(CN(C)C(C)c2ccon2)c(C)o1 (stereo unspecified) do in these assays?
HCMV antiviral: inactive; Pf growth 48h: inactive; Giardia FBPA inh: inactive; Sm TGR inh: inactive; Pf growth 96h: 2.3µM

What do the screens show for `Fc1ccc(-n2cc(-c3ccccc3)[n+]3c2SCC3)cc1`?
HCMV antiviral: inconclusive; Pf growth 48h: inconclusive; Giardia FBPA inh: inactive; Sm TGR inh: inactive; Pf growth 96h: inconclusive

What do the screens show for `Cc1ccc2nc(NC(=O)COC(=O)c3ccc(Br)o3)sc2c1`?
HCMV antiviral: inactive; Pf growth 48h: inactive; Giardia FBPA inh: inactive; Sm TGR inh: inactive; Pf growth 96h: 1.2µM

How did CCOC(=O)[C@]12CCC=C1N(Cc1ccccc1)C(=O)[C@H](CC(=O)NCCCCc1ccccc1)C2 do in these assays?
HCMV antiviral: inactive

What do the screens show for `O=C1NC(c2cccs2)Nc2sc3c(c21)CCCC3` (stereo unspecified)?
HCMV antiviral: inactive; Pf growth 48h: inactive; Giardia FBPA inh: inconclusive; Sm TGR inh: 28.2µM

What do the screens show for `Cc1[nH]c2ccccc2c1C(=O)CN1CCN(C2CCCCC2)CC1`?
Pf growth 48h: inconclusive; Giardia FBPA inh: inactive; Sm TGR inh: 39.8µM; Pf growth 96h: inactive

How did CC(=O)Nc1ccc(S(=O)(=O)Nc2cc(C)cn(Cc3ccccc3)c2=O)cc1 do in these assays?
Pf growth 48h: inactive; Giardia FBPA inh: inconclusive; Sm TGR inh: inconclusive; Pf growth 96h: inconclusive

What do the screens show for `Cc1ccc(-c2cc(C(F)F)n3ncc(C(=O)N4CCc5ccccc5C4)c3n2)cc1`?
HCMV antiviral: inactive; Pf growth 48h: inactive; Giardia FBPA inh: inactive; Sm TGR inh: inactive; Pf growth 96h: inactive

How did C[n+]1c2cc(N)ccc2cc2ccc(N)cc21 do in these assays?
HCMV antiviral: -99.0; Pf growth 48h: 0.0478µM; Giardia FBPA inh: inconclusive; Pf growth 96h: 0.0338µM

Results for Cn1c(=S)[nH]c2sc3c(c2c1=O)CCC(C(C)(C)C)C3 (stereo unspecified) ?
HCMV antiviral: -95; Giardia FBPA inh: inconclusive; Sm TGR inh: inconclusive; Pf growth 96h: inconclusive
